Compound activity deposited in PubChem BioAssay by Broad Institute.
The sample as a whole holds a higher share of hits than the screen did.
DUX4 txn inh: inhibitors of DUX4-driven ZSCAN4 reporter expression, primary screen, 293T cells, Gaussia and Italica luciferase; activity change, negative = inhibition, % (no concentration beside the values); 0.8% of 37,000 active; 293T-iDUX4 ZSCAN4-Gaussia luciferase reporter, 24 h; stronger effect = lower value; AID 1224904, 2016;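 active means mean inhibition of at least 10% in the main channel, exceeding the control channel by a set limit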;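 further: 0% = median of neutral control wells and -100% = median of positive control wells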
Numbers without * were called inactive; ! = not active in a repeat.

SMILES	DUX4 txn inh
O=S(=O)(c1cccc(F)c1)N1[C@@H]2CNC[C@H]1C2c1ccc(-c2cccnc2)cc1 (stereo partly drawn)	-0.9
COc1ccc(S(=O)(=O)N2[C@@H]3CNC[C@H]2C3c2ccc(-c3ccncc3)cc2)cc1 (stereo partly drawn)	13.1
O=C1CNC[C@H]2[C@@H](c3ccc(C#CC4CCCCC4)cc3)[C@H](CO)N12	16.2
Cc1cccc(S(=O)(=O)N2C[C@H]3[C@@H](c4ccccc42)[C@H](CO)N3C(=O)c2ccccc2)c1	3.0
C[C@@H]1CN([C@H](C)CO)C(=O)c2ccccc2-c2ccccc2CO[C@@H]1CN(C)Cc1ccc(C(F)(F)F)cc1	-24.7*
CC(C)[C@H](C)NC(=O)N(C)C[C@@H]1OCc2ccccc2-c2ccccc2C(=O)N([C@@H](C)CO)C[C@@H]1C	8.9
O=C(C[C@H]1C[C@H]2c3cc(NC(=O)Cc4ccncc4)ccc3O[C@H]2[C@H](CO)O1)NCc1cccc(F)c1	-29.9*
CNC(=O)C[C@@H]1CC[C@H]2[C@@H](COC[C@H](O)CN2Cc2ccc(Cl)c(Cl)c2)O1	-6.7
COc1ccc2c3c([nH]c2c1)[C@@H](CO)N(C(=O)c1ccc(F)cc1)CC31CN(C(=O)Nc2ccc(F)cc2)C1	4.0
O=C1N[C@@H](Cc2ccccc2)COCc2cnnn2CC[C@H]1Cc1cccc(F)c1	-3.4
OC[C@@H]1[C@H](c2ccc(-c3cccc(F)c3)cc2)[C@@H]2CN(Cc3cncnc3)CCCCN12	4.3
CC=Cc1ccc2n(c1=O)C[C@H]1[C@H](CO)[C@@H](C(=O)NCC(F)(F)F)[C@@H]2N1C(=O)C1CC1 (mixture of isomers)	-3.7
COc1ccc(C(=O)N2C[C@H]3[C@@H](c4ccccc42)[C@H](CO)N3C(=O)c2ccc(F)cc2)cc1	-0.1
OC[C@@H]1[C@H](c2ccc(C#Cc3ccccc3F)cc2)[C@@H]2CN(CC3CCOCC3)CCCCN12	-7.5
C[C@@H]1CN([C@H](C)CO)C(=O)c2c(c3ccccc3n2C)-c2ccccc2CO[C@H]1CN(C)Cc1ccc(C(=O)O)cc1	5.6
COc1ccccc1C#Cc1ccc([C@@H]2[C@@H](C#N)N(C(=O)C3CCCCC3)[C@H]2CO)cc1	-1.8
O=C(C[C@H]1C[C@@H]2c3cc(NC(=O)Cc4ccncc4)ccc3O[C@@H]2[C@H](CO)O1)NCc1ccc(-c2ccccc2)cc1	-9.5
C[C@@H]1CCCCO[C@H](CN(C)C(=O)CCC(F)(F)F)[C@H](C)CN([C@H](C)CO)C(=O)c2cc(NC(=O)Cc3ccccc3)ccc2O1	0.1
O=C(C[C@H]1C[C@H]2c3cc(NC(=O)Cc4ccncc4)ccc3O[C@H]2[C@@H](CO)O1)NCc1cc(F)ccc1F	-21.3*
CC(C)C#Cc1ccc([C@H]2[C@@H](CO)N3CCCCN(C(=O)c4ccc(F)cc4)C[C@H]23)cc1	-40.1*
N#Cc1cccc(-c2ccc([C@H]3[C@H]4CN(S(=O)(=O)c5ccccc5)CCCCN4[C@H]3CO)cc2)c1	2.6
CCCNC(=O)N1CC2(CCN(C)CC2)c2c(n(C)c3cc(OC)ccc23)[C@@H]1CO	-2.4
C[C@H](CO)N1C[C@H](C)[C@@H](CN(C)Cc2ccccc2C(F)(F)F)OCc2ccccc2-c2c(n(C)c3ccccc23)C1=O	-45.9*
CCC(=O)N1CC[C@@H]2[C@@H](CO)N(C)c3ccc(-c4cccc(F)c4)cc3[C@@H]21	9.9
O=C(Cc1ccncc1)N1CC[C@@H]2[C@H](CO)Nc3ccc(-c4ccccc4F)cc3[C@@H]21	-48.0*
SMILES	DUX4 txn inh
CN1CCCCN2[C@H](C1)[C@@H](c1ccc(C#CC3(O)CCCC3)cc1)[C@@H]2CO	-8.9
O=S(=O)(c1ccc(F)cc1)N1[C@@H]2CNC[C@H]1C2c1ccc(-c2cccnc2)cc1 (stereo partly drawn)	4.9
O=C(Cc1ccccc1)N1C[C@@H]2[C@H](c3ccccc31)[C@H](CO)N2C(=O)c1cccc(F)c1	-4.8
CC[C@@H]1CC=CC[C@@H](C)Oc2ccccc2C(=O)N(C)[C@@H](C)C(=O)N1 (mixture of isomers)	2.3
COc1cc(CN2CC3(CCN(C(=O)NC(C)C)CC3)c3c(n(C)c4cc(OC)ccc34)[C@@H]2CO)cc(OC)c1	-4.7
COc1ccc2c3c(n(C)c2c1)[C@H](CO)N(C)CC31CN(C(=O)c2cccnc2)C1	10.0
O=C(CN1CCOCC1)NCC[C@H]1CC[C@@H](NS(=O)(=O)c2ccc(Cl)cc2)[C@@H](CO)O1	-1.2
CC(C)(O)C#Cc1ccc([C@H]2[C@@H](CO)N3CCCCN(C(=O)c4ccc(F)cc4)C[C@H]23)cc1	-4.8
Cc1ccccc1-c1ccc(C2[C@@H]3CN(Cc4ccc5c(c4)OCO5)C[C@H]2N3)cc1 (stereo partly drawn)	-36.8*!
C[C@H]1CN([C@@H](C)CO)C(=O)CCCn2cc(nn2)CO[C@H]1CN(C)Cc1ccc2c(c1)OCO2	3.5
c1cncc(CN2C[C@@H]3N[C@H](C2)C3c2ccc(-c3cccnc3)cc2)c1 (stereo partly drawn)	-2.7
Cc1noc(C)c1S(=O)(=O)Nc1ccc2c(c1)C(=O)N([C@H](C)CO)C[C@@H](C)[C@H](CN(C)C(=O)c1ccncc1)OCCCC[C@@H](C)O2	0.1
COC(=O)C[C@H]1CC[C@@H]2[C@@H](COc3ccc(NC(=O)c4cnccn4)cc3C(=O)N2C)O1	-3.0
CCCC#Cc1ccc([C@H]2[C@H](CO)N3C(=O)CN(C(=O)Nc4cccc(F)c4)C[C@@H]23)cc1	-69.3*
COc1ccccc1-c1ccc2n(c1=O)C[C@@H]1[C@@H](CO)[C@H](C(=O)N(C)C)N[C@H]21	-2.0
CC(C)[C@@H](C)NC(=O)N(C)C[C@@H]1OCc2ccccc2-c2c(n(C)c3ccccc23)C(=O)N([C@H](C)CO)C[C@H]1C	6.1
COc1ccccc1NC(=O)N[C@@H]1C=C[C@@H](CC(=O)NCc2ccc(Cl)c(Cl)c2)O[C@H]1CO	-7.9
OC[C@@H]1[C@@H](c2ccc(-c3cccc(F)c3)cc2)[C@H]2CN(CCC(F)(F)F)CCCCN12	-35.3*
CCC(=O)N1CCCCN2[C@@H](CO)[C@H](c3ccc(/C=C/c4ccccc4)cc3)[C@@H]2C1	-16.2*
COc1ccc2c3c(n(C)c2c1)[C@H](CO)N(CC1CC1)CC31CN(C(=O)c2ccc(F)cc2)C1	-37.2*
OC[C@H]1[C@H](c2ccccc2)C2(CN(Cc3ccccc3F)C2)N1Cc1ccccc1F	-34.6*
C[C@@H]1CN([C@H](C)CO)C(=O)c2c(c3ccccc3n2C)-c2ccccc2CO[C@H]1CN(C)C(=O)Nc1ccccc1C(F)(F)F	-4.3
C[C@@H]1CN([C@@H](C)CO)C(=O)c2c(c3ccccc3n2C)-c2ccccc2CO[C@@H]1CN(C)Cc1ccc(-c2ccccc2)cc1	12.7
CO[C@@H](CN(C)C(=O)c1cnccn1)[C@@H](C)CN([C@@H](C)CO)S(=O)(=O)c1ccc(C)cc1	-6.4
COc1ccccc1C#Cc1ccc2c(c1)[C@@H]1[C@@H](CCN1C(=O)c1ccncc1)[C@@H](CO)N2	-9.0
